NS1 inh = inhibitors of influenza NS1 protein function | Potency, µM (series often up to 46.1 µM), for the others: top-dose activity, positive = more growth | actives 0.4% (n = 270,000); calls by dose curve; also: actives are rising curves; nearly all actives have a fitted effect of over 50% in size
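Read-out: OD600 growth recovery of NS1-expressing budding yeast. Cells grown overnight at 30C in -URA glucose medium, washed, resuspended and diluted 1:100 in 2% galactose assay medium, pH 6.0. Same strain lacking NS1 served as positive control.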
Cruzain inh noDet = inhibitors of Trypanosoma cruzi cruzain without detergent | P25779 | actives 2.3% (n = 200,000) | Potency, µM, without a hit: max response, negative = inhibition, actives largely listed as inhibitors | purified cruzain, Z-FR-AMC fluorescence, no detergent | AID 1476;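 also: plate controls were enzyme without inhibitor for no effect and buffer without enzyme for full effect; nearly all actives have a fitted effect of over 40% in size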
Target sequence (P25779 123-467 limits assumed): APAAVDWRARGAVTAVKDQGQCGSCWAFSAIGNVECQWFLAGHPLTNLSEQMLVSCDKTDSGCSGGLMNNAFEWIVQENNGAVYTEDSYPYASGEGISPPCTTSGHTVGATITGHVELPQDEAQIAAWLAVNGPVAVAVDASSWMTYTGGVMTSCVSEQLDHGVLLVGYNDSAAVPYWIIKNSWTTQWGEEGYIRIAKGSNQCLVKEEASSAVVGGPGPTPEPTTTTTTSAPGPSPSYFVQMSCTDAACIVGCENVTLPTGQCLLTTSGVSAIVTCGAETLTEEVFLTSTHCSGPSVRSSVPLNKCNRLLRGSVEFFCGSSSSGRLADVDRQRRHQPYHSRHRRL
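Purified cruzain at 1.5 nM, pre-incubated 15 min with compound at room temperature in 100 mM sodium acetate pH 5.5, 5 mM DTT, 0.00005% Triton X-100. Reaction started with 2 uM Z-FR-AMC; AMC fluorescence increase over 60 s gives rate.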
Cruzain inh Det = cruzain (T. cruzi) inhibition with detergent; P25779; Potency, µM, for the others: max response, negative = inhibition, hits mostly inhibitors; actives 0.43% (n = 200,000); purified cruzain, Z-FR-AMC fluorescence, 0.01% Triton;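 also: plate controls were neutral wells for no effect and buffer without enzyme for full effect; nearly all actives have a fitted effect of over 40% in size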
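Enzyme 1.5 nM, Z-FR-AMC 2 uM, NaOAc 100 mM pH 5.5, DTT 5 mM, Triton X-100 0.01%; 15 min RT compound preincubation; kinetic ex360/em450, 60 s delta.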
The depositor's hits bear a star; ? = inconclusive; . = no result given. This excerpt belongs to a sample that is enriched for hits. Unless noted, calls follow the shape of the dose curve; as a rule, active = well fitted curve in the direction sought with a large enough effect; inconclusive = small, poorly fitted or top-dose-only effect, or another doubt; inactive = no such curve, though single readings can be large; an effect the other way counts as inactive or inconclusive. Potency is read from the fitted curve at half-maximal effect.

SMILES	NS1 inh	Cruzain inh noDet	Cruzain inh Det
CC(=O)c1cccc(NC(=O)CCS(=O)(=O)c2cc3c(cc2C)NC(=O)CO3)c1	16%	7%	-4%
Cc1nn(-c2ccccc2Cl)c(Cl)c1/C=N/Nc1nc2ccccc2s1	-5%	13µM*	-2%
O=C(CCCCCn1c(=O)[nH]c2ccccc2c1=O)NCCc1ccccc1	.	-8%	2%
CC[C@@]1(O)C(=O)COc2c1cc1n(c2=O)Cc2c-1nc1cccc(C(C)C)c1c2[Si](C)(C)C	.	-3%	-6%
Nc1nc(SCC(=O)N2N=C3/C(=C/c4ccco4)CCCC3C2c2ccco2)n[nH]1 (stereo unspecified)	12%	-2%	-5%
c1ccc(-n2cnc3cc(NCc4ccccn4)ccc32)cc1	-1%	-30%	1%
CCOC(=O)c1sc(NC(=O)c2cc(-c3ccccc3C)nc3ccccc23)c(C#N)c1C	17%	10µM*	-1%
CN1/C(=C\C(=O)COC(=O)c2ccc(O)cc2)C(C)(C)c2ccccc21	-2%	.	.
CN1CCN(S(=O)(=O)c2ccc3c(c2)C(C)(C)C(=O)N3C)CC1	-5%	.	.
CCc1ccccc1NC(=O)CSc1nnc([C@@H](N)Cc2ccccc2)o1	11%	10µM*	10µM*
Cc1ccc(S(=O)(=O)C2(C(=O)NCCc3ccccc3)CC2)cc1	-6%	.	.
CCCCCCC(=O)Nc1nc(C)c(-c2csc(Nc3ccc(Cl)cc3)n2)s1	18%	?	5%
Cc1ccccc1NS(=O)(=O)c1ccc(OCC(=O)N2CCN(C)CC2)cc1	4%	.	.
COc1cccc(Nc2nnc(SCN3C(=O)c4ccccc4C3=O)s2)c1	2%	?	-3%
COc1ccc(CNC(=O)Cn2c(=O)c3cccn3c3cccnc32)cc1	.	-16%	-5%
Cc1cccc(Nc2nnc(-c3ccc(C)c(S(=O)(=O)N4CCN(C)CC4)c3)c3ccccc23)c1	.	-12%	-11%
COC(=O)[C@H](Cc1ccccc1)NC(=O)[C@H]1C[C@@H]1[C@H](NC(=O)OCc1ccccc1)c1ccccc1	.	-15%	-1%
COC(=O)c1ccc(C(=O)OC)c(NC(=O)CSCc2ccc(Br)cc2)c1	7%	-3%	0%
CN1/C(=C\C(=O)COC(=O)CNC(=O)c2ccccc2F)C(C)(C)c2ccccc21	-18%	20µM*	22µM*
Cc1cc(NC(=O)Cn2nc(C(=O)O)c3ccccc3c2=O)c([N+](=O)[O-])cc1C	-5%	.	.
FC(F)(F)c1nnc2n1N=C(c1ccccc1)CS2	4%	.	.
COC(=O)c1cc(NC(=O)c2cccc(C(F)(F)F)c2)c(=O)oc1C/C=N/OCc1cccc(Cl)c1Cl	28%	0.79µM*	-28%
Cc1ccc(/C=N/NC(=O)c2cc3c(ccc4ccccc43)o2)cc1[N+](=O)[O-]	-2%	6.3µM*	-2%
CC1Cc2cc(/C=C3/SC(=S)NC3=O)ccc2O1 (stereo unspecified)	-84%	.	.
O=C1N/C(=C/c2cccn2-c2ccc(F)cc2)C(=O)N1Cc1ccccc1F	19%	?	-11%
SMILES	NS1 inh	Cruzain inh noDet	Cruzain inh Det
CCOC(=O)c1cc2cc3ccccc3cc2[nH]1	0%	25µM*	-6%
Cc1cccc(OCC(=O)N/N=C/c2ccc3c(c2)OCO3)c1	-8%	.	.
O=C(CC1SC(=Nc2cccc3ccccc23)N(Cc2ccccn2)C1=O)Nc1ccccc1Br (stereo unspecified)	18%	?	1%
O=C(CSc1ncn[nH]1)Nc1c(F)cc(F)cc1Br	-2%	0%	-1%
O=c1cc(N2CCNCC2)oc2c(-c3ccccc3)cccc12	.	-6%	1%
O=C(/C=C/c1cccc([N+](=O)[O-])c1)c1ccccc1	.	4%	-1%
Cc1cc(OCC(=O)NCCc2nc3ccccc3[nH]2)cc(C)c1Cl	.	4%	8.9µM*
COc1ccccc1NS(=O)(=O)c1cc(NC(=O)Nc2ccc(Cl)cc2Cl)ccc1N1CCCCC1	27%	5µM*	-2%
Cc1ccc2c(COC(=O)c3ccc(C)c(C)c3)cc(=O)oc2c1	9%	.	.
CCCCCCCCC(=O)Nc1cc(C)ccc1OC	-5%	-1%	-7%
COc1ccccc1/C=C/c1nc(C#N)c(NCCc2ccccc2)o1	.	16µM*	-7%
CCOC(=O)c1c(S(=O)(=O)N2CCCC(C(=O)N3CCN(c4cc(C)ccc4C)CC3)C2)c(C)n(C)c1C (stereo unspecified)	.	-2%	1%
CCCC(=O)Nc1ccc2nc(SCC(=O)Nc3ccc(N4CCOCC4)c(Cl)c3)sc2c1	4%	4%	2%
N#CC1=C2SCN(Cc3ccco3)CN2C(=O)CC1c1c(F)cccc1Cl (stereo unspecified)	-27%	20µM*	?
CCOCCCNC(=O)CN1C(=O)COc2ccc(S(=O)(=O)N3CCC(C)CC3)cc21	13%	.	.
O=C(NCc1ccco1)C1CC(O)CN1C(=O)Nc1ccccc1 (stereo unspecified)	1%	.	.
CCN1CCN(CCCN(Cc2ccco2)C(=S)Nc2cc(Cl)ccc2C)CC1	-5%	.	.
Cc1nc(C)c(C(=O)N2CCCC(C(=O)c3ccc4ccccc4c3)C2)s1 (stereo unspecified)	-13%	.	.
Cc1ccc(CN(C(=O)COc2ccc(C(C)(C)C)cc2)C2CCS(=O)(=O)C2)o1 (stereo unspecified)	.	?	-10%
O=C(Nc1ccccc1C(=O)Nc1cccnc1)c1ccccc1	-4%	.	.
COc1ccc2c(c1)OC[C@H]1c3cc4c(cc3O[C@@H]21)OCO4	.	-7%	-4%
Cc1cccc(NC(=O)CN2C(=O)N/C(=C/c3ccc(C)s3)C2=O)c1	-1%	4µM*	-4%
COc1ccccc1/C=N/NC(=O)C1=NNC(c2ccccc2)(c2ccccc2)C1	-6%	16µM*	-10%
Cc1[nH]c2ccccc2c1C(=O)CSc1ccccc1	4%	2%	-5%
Cc1ccc(Cl)cc1NC(=O)/C(C#N)=C/c1c(C)n(Cc2ccccc2)c2ccccc12	.	3%	0%
SMILES	NS1 inh	Cruzain inh noDet	Cruzain inh Det
CNc1nc(-c2ccc3c(c2)CCN3C(=O)c2cccc(F)c2)cs1	-32%	.	.
O=C(Nc1ccc(Cl)c(C(F)(F)F)c1)C(Cc1ccccc1)NS(=O)(=O)c1ccc(Br)s1 (stereo unspecified)	.	4µM*	0%
COc1ccccc1C(=O)NCC(=O)OCc1ccc(Br)cc1	-19%	-11%	-19%
Cc1cc(NCCCO)n2c(nc3ccccc32)c1C#N	18%	32µM*	-15%
Cc1ccc(C(=O)Nc2nc3n(n2)C(c2ccc(F)cc2)C=C(c2ccccc2)N3)cc1 (stereo unspecified)	.	-1%	-1%
Cc1ccc(-c2nc3ncccc3o2)cc1N	-5%	.	.
COc1ccccc1CCNC(=O)c1ccc2c(c1)c(C)c(C)n2Cc1ccc(Cl)cc1	.	13µM*	3%
O=C(NCc1ccccc1Cl)C1CCN(C(=O)c2sccc2-n2cccc2)CC1	-5%	-19%	-9%
CCn1cc(/C=N/NC(=O)c2cc3c(ccc4ccccc43)o2)c2ccccc21	19%	7.9µM*	-2%
O=C(NCCc1csc(-c2ccc(F)cc2)n1)c1ccco1	.	-2%	-3%
COc1ccc(OC)c(Nc2sc(C(=O)c3ccccc3)c(N)c2S(=O)(=O)c2ccccc2)c1	.	7.9µM*	-2%
CC(=O)NC(Cc1ccc(C)cc1)C(=O)NC1CCN(C(=O)c2cnccn2)CC1 (stereo unspecified)	-10%	-3%	0%

Screening results (PubChem BioAssay)
